From PubChem BioAssay AID686978 (National Center for Advancing Translational Sciences (NCATS), 2013)
Out of some 420,000 compounds screened, about 64,000 (15%) were called active. Inconclusive results (about 27%) are left out. These entries were drawn from the full list. A number with no mark means an inactive call. Calls come from the whole dose curve; as a rule, active = well fitted inhibition curve with a large enough effect; inconclusive = small, poorly fitted or top-dose-only effect; inactive = flat fitted curve, though single readings scatter.

Assay: qHTS for Inhibitors of human tyrosyl-DNA phosphodiesterase 1 (TDP1): qHTS in cells in absence of CPT; note: nearly all actives have a fitted effect of over 55% in size
Conditions: DT40 Tdp1-/- hTDP1 cells, no CPT, ATP luminescence, 48 h; activity change, negative = growth inhibition: at 46.2 µM (top of the series)
How it was run: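 Readout: luminescence from CellTiter-Glo after 30 min in the dark at RT. Cells: DT40 Tdp1-/- with stable hTDP1, 400/well. Exposure: compounds alone, ≥48 hr, 37 °C.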
% is set by controls: 0 for no effect and ±100 for the full control effect; potency is the fitted concentration of half-maximal effect.

Compound | activity change, negative = growth inhibition | Potency
Fc1ccccc1OCCCCn1cncn1 | -6.12% | 
O=C(O)C1CCCN1S(=O)(=O)c1ccc2c(c1)CCC2 (stereo not drawn) | -7.3% | 
Cc1ccccc1C(=O)N1CCC(C(=O)Oc2ccc(C#N)cc2)CC1 | 3.44% | 
NC(=O)CCC(NS(=O)(=O)c1ccc(Cl)cc1)C(=O)NCc1ccccc1Cl (stereo not drawn) | -4.28% | 
COc1ccc(NC(=O)CCCOc2ccc(C(C)=O)cc2)cc1S(=O)(=O)N1CCCCC1 |  | 25.9 µM (active)
COc1ccccc1N1CCN(C(=O)C(=O)N/N=C/c2ccccc2F)CC1 | 1.79% | 
O=C(Nc1cccc(NC(=O)c2ccco2)c1)c1cnccn1 | -18.8% | 
CCOC(=O)c1cc2c(ccn2C)n1CC(=O)N1CCC(C)CC1 | -8.97% | 
COc1cccc(OC)c1C(=O)NC(=S)NCc1ccco1 | -16.1% | 
CSc1nnc2c(n1)OC(c1cn(C)c3ccccc13)N(C(C)=O)c1ccccc1-2 (stereo not drawn) | -3.8% | 
COc1ccc(C)cc1NC(=S)N1CCOCC1 | 5.24% | 
O=[N+]([O-])c1ccc(N2CCOCC2)cc1 | -11.2% | 
C/C(=C(\C#N)C(=O)NCCCN1CCOCC1)N(C)C | -3.07% | 
COc1ccccc1-c1nc(C#N)c(N2CCC(C(N)=O)CC2)o1 | -5.1% | 
Cc1nc(SCC(=O)NC2CCCC2)[nH]c(=O)c1C | -0.993% | 
COc1cccc(NC(=O)CC(c2ccc(OC(C)C)cc2)c2ccccc2OC)c1 (stereo not drawn) |  | 11.6 µM (active)
Cc1cnc(NC(=O)CSc2nnc(C)s2)s1 | 7.27% | 
COc1ccccc1OCCCCCCN1CCN(C)CC1 | -25% | 
CS(=O)(=O)N(CC(=O)N1CCCCCC1)c1cccc(Cl)c1Cl | -28.3% | 
CC1(C)C(C=C(Cl)Cl)C1C(=O)NC(O)C(=O)c1ccccc1 (stereo not drawn) | -29.8% | 
O=c1c(=O)n(Cc2c(F)cccc2Cl)ccn1Cc1ccccc1 | -13.7% | 
C[C@@H]1CN([C@@H](C)CO)S(=O)(=O)c2ccc(-c3ccc(C(=O)N(C)C)cc3)cc2O[C@@H]1CN(C)Cc1ccccc1C(=O)O | 10.6% | 

Compound | activity change, negative = growth inhibition | Potency
CC(C)Oc1ccc(CCc2nnc(SCC(=O)O)n2-c2ccccc2)cc1 | 5.27% | 
Cc1cc(=O)[nH]c(SCc2cc(Cl)ccc2OC(F)F)n1 | -17.1% | 
Cc1cc(=O)oc2ccc(OCC(=O)O)cc12 | 14.6% | 
Nc1ccc(-c2nnc(-c3ccccc3)o2)cc1 | -8.88% | 
CC(=O)Nc1cccc(/C(C)=N/NC(=O)c2c(-c3ccccc3Cl)noc2C)c1 |  | 13 µM (active)
CCc1nnc(NC(=O)/C=C/c2ccc(C)o2)s1 | 5.94% | 
CCOc1ccc(Br)cc1S(=O)(=O)N1CCC(C(=O)O)CC1 | -17.2% | 
CCCNC(=O)C1CC(=O)N(c2ccc(OCC(=O)Nc3cccc(C)c3C)cc2)C1 (stereo not drawn) | -22% | 
N=C1C(=O)OCC1c1ccccc1NC(=O)CN1CCCCC1 (stereo not drawn) |  | inactive
COc1ccc(N(CC(=O)NCC2CCCO2)C(=O)CCC(=O)Nc2nccs2)c(OC)c1 (stereo not drawn) | -20.4% | 
COc1ccc(-c2cc(NC=O)c3ncc(-c4ccccc4)n3c2)cc1OC |  | 8.2 µM (active)
Cn1ccs/c1=N\S(=O)(=O)c1ccc(C(C)(C)C)cc1 | -8.97% | 
COc1cccc(C(=O)Oc2cc(C)[nH]c(=O)c2[N+](=O)[O-])c1 | -8.65% | 
C=CCn1c(SCc2cc(C(=O)OC)c(C)o2)nnc1-c1ccncc1 | -5.22% | 
Cc1cccc(C)c1NC(=O)CNC(=O)c1ccc2c(c1)OCCO2 | -2.88% | 
Cc1cc(=O)oc2cc(OCC(=O)Nc3nnc(C4CC4)s3)ccc12 | -15.1% | 
CN(CC(=O)NCCN1CCOCC1)S(=O)(=O)c1ccc(F)cc1 | 5.76% | 
CCC1=Nc2cc(C(=O)NCCCN3CCOCC3)ccc2Sc2ccc(Br)cc21 |  | 3.66 µM (active)
COc1cccc(-c2nc(CS(=O)(=O)CC(=O)N3CCN(c4cc(C)ccc4C)CC3)c(C)o2)c1 |  | 3.66 µM (active)
Cc1cc(NC(=O)CN2C(=O)NC(CCc3ccccc3)C2=O)no1 (stereo not drawn) | 14.2% | 
CC(=O)Nc1ccc(NS(=O)(=O)c2ccc3c(c2)NC(=O)CC(=O)N3)cc1 | 16.8% | 
CC(C)(C)c1ccc(C(=O)NCCn2c(N)c(C#N)c3nc4ccccc4nc32)cc1 |  | 29.1 µM (active)

Compound | activity change, negative = growth inhibition | Potency
C/C(=N\NC(=S)NCc1ccccc1)c1ccc(Cl)cc1 |  | 18.4 µM (active)
CCc1nnc(NC(=O)CSc2nnnn2-c2cccc(C(C)=O)c2)s1 | -26% | 
COc1ccc(C2COC(=O)C2=N)c(NC(=O)c2ccccc2)c1 (stereo not drawn) | -28.1% | 
COc1cc(OC)cc(C(=O)Nc2ccc(S(=O)(=O)Nc3cc(C)on3)cc2)c1 | -10.8% | 
Cn1nnc(NC(=O)CSc2ncn[nH]2)n1 | -0.455% | 
CCCCN1CC(COCc2ccccc2)OCCS1(=O)=O (stereo not drawn) | -27.9% | 
COc1ccnc(Oc2ccccc2)c1-c1ncn[nH]1 | 7.94% | 
O=C(Nc1ccccc1F)c1ccc2c(c1)OCO2 | -4.9% | 
CC(=O)/C(C)=N\O | -5.03% | 
COc1ccc(Cl)cc1NC(=O)CCN1CCOCC1 | -5.12% | 
Cc1nc(C)c(C(=O)Nc2ccc(C)c(F)c2)o1 | -0.916% | 
CC(=O)N1CCN(C(=O)c2cccc(S(=O)(=O)Nc3ccc(C)cc3)c2)CC1 | -4.18% | 
Cc1ccc(NC(=O)COC(=O)CN2CCCCCC2=O)c(C)c1 | -13.6% | 
CC(=O)c1nc(N2C(=O)C3CC=C(C)CC3C2=O)sc1C (stereo not drawn) | -12.9% | 
Cc1nc2nc(CSc3nc4ccccc4s3)cc(=O)n2[nH]1 | -12% | 
COc1ccc(C)cc1NC(=O)CCCN1C(=O)NC(C)(C)C1=O | 7.84% | 
O=C(CSc1nnc2scc(-c3ccc(F)cc3)n12)NCc1ccco1 | -2.24% | 
CCCCCCCCCCCCN1C(=O)CSC1c1cccnc1 (stereo not drawn) |  | 16.4 µM (active)
Cc1c(/C=N/N2C(=O)C3C4C=CC(C4)C3C2=O)c2ccccc2n1C (stereo not drawn) | -28.9% | 
CC(C)CN1CC(C)C(=O)N(c2ccccc2)C1=S (stereo not drawn) | -12.7% | 
CC1=NN(C(=O)c2ccccc2Br)C(O)(c2cccnc2)C1 (stereo not drawn) | -6.62% | 
CCCS(=O)(=O)N1CCC(n2c(C(F)(F)F)nc3cccnc32)CC1 |  | 5.17 µM (active)

Compound | activity change, negative = growth inhibition | Potency
CCn1nnc(NC(=O)c2c(OC)cccc2OC)n1 | -3.98% | 
COc1ccccc1C1C(C(N)=O)=C(C)Nc2nc(CCCO)nn21 (stereo not drawn) | -29.3% | 
COc1ccccc1OCCNC(=O)C(CCSC)NC(=O)COc1ccccc1 (stereo not drawn) | 12.3% | 
NC(=O)c1ncn([C@@H]2O[C@H](CNCc3cnc(N4CCOCC4)s3)[C@@H](O)[C@H]2O)n1 | -4.59% | 
CN(C)CC/C=C1\c2ccccc2CSc2ccccc21 | -2.35% | 
CC(=O)C1C(c2ccc(Cl)cc2)c2c(n[nH]c2C)CC1(C)O (stereo not drawn) | 3.21% | 
CCOc1ccccc1C(=O)NC1(C(F)(F)F)C(=O)Nc2c1c(=O)[nH]c(=O)n2-c1ccc(F)cc1 (stereo not drawn) | -13% | 
NC(N)=N/N=C/c1ccc(Cl)c([N+](=O)[O-])c1 |  | 10.3 µM (active)
Cc1cc(NC(=O)CCC(=O)N(c2ccccc2)C(C(=O)NC2CCCC2)c2ccncc2)no1 (stereo not drawn) | -2.03% | 
O=C(NCCCn1ccnc1)c1cc(-c2ccccc2)on1 |  | 7.31 µM (active)
COc1ccc2c(c1)c1ncn(Cc3ccccn3)c(=O)c1n2C | 4.45% | 
CC(=O)OCCN(CCCn1c(-c2ccncc2)nc2ccccc21)c1nc(-c2ccc(C)cc2)cs1 | -19.6% | 
CC(C)(C)C(=O)Nc1ccc(C(=O)N/N=C/c2ccccc2OC(=O)c2ccc(Cl)cc2Cl)cc1 |  | 11.6 µM (active)
C=CC(COCc1ccccc1)N(CC(=O)OC)S(=O)(=O)c1cc(Br)ccc1OC (stereo not drawn) |  | 25.9 µM (active)
CC(=O)NN=C(C)c1ccc(NC(=O)C2CC2)cc1 | -85.3% | 
Cc1ccc(-n2c(=O)c(C#N)cc3c(=O)n4ccccc4nc32)cc1C |  | 23.1 µM (active)
C[C@H](NC(=O)c1ccccc1Cl)C(=O)OCC(=O)N1CCN(c2ccccc2)CC1 | 0.465% | 
O=C1NCC(c2ccccc2)(c2ccccc2)C(=O)N1 | -4.04% | 
O=C(C[C@@H]1C/C=C\CCC(=O)OC[C@@H]2CCCN2C1=O)NCCO | 6.47% | 
COc1nc(NC2CCCCC2)nc(N2CCCCCC2)n1 |  | 12.6 µM (active)
CCOC(=O)c1sc(NC(=O)C(CC)Sc2nccn2C)nc1C (stereo not drawn) | -23.3% | 
COc1ccc2[nH]c(=O)c(CN(Cc3cccnc3)S(=O)(=O)c3ccccc3F)cc2c1 |  | 18.4 µM (active)

Compound | activity change, negative = growth inhibition | Potency
COc1ccc(CCNC(=O)Cn2c(=O)n(-c3ccccc3)c(=O)c3c(C)c(C)sc32)cc1OC | -19.5% | 
CCOc1ccc(Cn2nnc(C(=O)Nc3ccc(OC)cc3OC)c2N)cc1 | -1.55% | 
CC(=O)Nc1ccc(S(=O)(=O)N2CCCC2C(=O)O)cc1 (stereo not drawn) | -2.04% | 
Cc1ccc2c(c1)-c1c(cnn1CC(=O)Nc1ccccc1C#N)CO2 | -29.7% | 
O=S1(=O)CCO[C@H]2Cc3ccccc3[C@H]2N1Cc1ccccc1 | -21.9% | 
CCCC(=O)N1CCC1(C)C(=O)NCc1ccc(C(C)C)cc1 (stereo not drawn) | -8.04% | 
CCOc1ccc(C(=O)N(Cc2ccc(N(C)C)cc2)C2CCS(=O)(=O)C2)cc1 (stereo not drawn) | -14.1% | 
Cc1c(Cl)cccc1NC(=S)N(Cc1ccccc1)Cc1cccnc1 | -1.9% | 
COc1ccc(C(=O)COC(=O)Cn2cnc3c2c(=O)n(C)c(=O)n3C)c(OC)c1 | 5.14% | 
O=C(CSc1nccn1-c1ccc(F)cc1)Nc1cccc2ccccc12 |  | 14.6 µM (active)
O=C(Nc1c2c(nn1-c1ccccc1)CS(=O)(=O)C2)C1CCCC1 | -18.2% | 
Cc1cccc(CSc2nnc(C)c(=O)n2N)c1 | -23% | 
O=C(CN1CCOCC1)N/N=C/c1ccc(-c2ccc(Br)cc2)o1 | -29.5% | 
CC(C)CN(CC(C)C)C(=O)CN1c2cccc3cccc(c23)S1(=O)=O | 6.03% | 
CCOc1ccc(/C=N/Nc2nncc(-c3ccccc3)n2)cc1OC |  | 14.6 µM (active)
CCCNC(=O)C1(C)CCCN(Cc2cccc(C(F)(F)F)c2)C1 (stereo not drawn) |  | 25.9 µM (active)
COC(=O)c1c(NC(=O)c2ccc(Cl)c(Cl)c2)sc2c1CCCC2 | -2.84% | 
COc1cc(C(=O)NC2CCN(C)CC2)ccc1Nc1ncc2c(n1)N(C1CCC(O)CC1)CCC(=O)N2C (stereo not drawn) |  | 16.4 µM (active)
C=Cc1ccc(Cn2c(C(=O)OC)cc3sc(C)cc32)cc1 | -27.6% | 
O=C(CCN1C(=O)c2ccncc2C1=O)Nc1ccc2c(c1)OCCO2 | -12.2% | 
